Data reported in PubChem BioAssay AID504900 (The Scripps Research Institute Molecular Screening Center, 2011).
This is one part of the list. A number with no mark means an inactive call. Active and inactive are the calls of the source. Cut-off read from the data, not from the text of the source: active = inhibition above about 32%; inactive = the rest.

The compounds below were run against Mu-type opioid receptor (Homo sapiens) + Delta-type opioid receptor (Homo sapiens) (UniProt P35372+P41143) (assay: OPRM1-OPRD1 heterodimer inverse agonism – cell-based, luminescence, confirmation (AID 504900;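 note: 0% = cells with DMSO and 100% = wells lacking cells with DMSO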)). Conditions: cells expressing OPRM1/OPRD1 heterodimer, at 9.3 µM, active compounds read high.
Mu-type opioid receptor (Homo sapiens) + Delta-type opioid receptor (Homo sapiens), sequence (P35372 whole entry, looked up): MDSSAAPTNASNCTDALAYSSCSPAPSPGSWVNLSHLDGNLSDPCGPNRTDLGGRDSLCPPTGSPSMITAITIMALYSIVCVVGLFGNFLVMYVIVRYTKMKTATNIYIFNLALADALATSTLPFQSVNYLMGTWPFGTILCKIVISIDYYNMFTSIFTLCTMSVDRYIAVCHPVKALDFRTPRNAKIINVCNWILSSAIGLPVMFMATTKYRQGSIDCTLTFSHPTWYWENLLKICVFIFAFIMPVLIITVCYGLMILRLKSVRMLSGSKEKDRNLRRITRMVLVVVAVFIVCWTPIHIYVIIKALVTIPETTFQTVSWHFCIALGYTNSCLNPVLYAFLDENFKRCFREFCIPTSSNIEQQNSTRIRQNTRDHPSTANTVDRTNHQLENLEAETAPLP
Mu-type opioid receptor (Homo sapiens) + Delta-type opioid receptor (Homo sapiens), sequence (P41143 whole entry, looked up): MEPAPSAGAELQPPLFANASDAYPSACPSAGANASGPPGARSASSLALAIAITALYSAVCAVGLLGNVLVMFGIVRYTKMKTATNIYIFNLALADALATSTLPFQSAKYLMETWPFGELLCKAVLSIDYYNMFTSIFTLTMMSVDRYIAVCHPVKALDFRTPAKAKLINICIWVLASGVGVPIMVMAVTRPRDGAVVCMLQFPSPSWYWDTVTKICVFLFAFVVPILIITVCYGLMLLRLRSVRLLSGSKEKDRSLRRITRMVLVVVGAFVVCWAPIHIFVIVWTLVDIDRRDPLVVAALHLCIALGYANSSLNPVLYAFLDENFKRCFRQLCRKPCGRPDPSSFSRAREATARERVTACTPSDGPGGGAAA
`COc1cc(NS(=O)(=O)c2ccc3ccccc3c2)c2ncccc2c1` showed an inhibition of -82.7%.
Compound `Cc1ccc(NNC(=O)c2cccs2)cc1Cl` has an inhibition of -17.7%.
With `C=CCn1c(N)c(C(=O)OCC(C)C)c2nc3ccccc3nc21` the inhibition was 14.8%.
With `COC(=O)Cc1c(-c2[nH]c3ccccc3c2CC(=O)OC)[nH]c2ccccc12` the inhibition was -123%.
In the case of `Cc1ccc(C(=O)CNc2ccc(F)cc2)cc1`, the inhibition is reported as -20%.
`O=C1C(=O)N(CC2COc3ccccc3O2)c2ccccc21` (centres undefined) was tested, and the inhibition was 15.2%.
With `Cc1cccc(C)c1NC(=O)C(Cl)C(=O)c1ccccc1` (centres undefined) the inhibition was -42.6%.
With `CN(c1ccccc1)S(=O)(=O)c1ccc(NC(=O)COc2ccccc2)cc1` the inhibition was -21.8%.
Work on `Cc1ccc2c(c1)C(O)(CC(=O)c1cccnc1)C(=O)N2` (centres undefined) yielded an inhibition of 22.7%.
Compound `CN(C)/C=C1/Nc2ccccc2C1=O` has an inhibition of -27.4%.
For `CSCCC(NC(=O)COc1ccccc1)C(=O)OCC(=O)c1cc2ccccc2o1` (centres undefined), the inhibition was 37.5% (active).
`O=C1C(=O)N(c2ccccc2)c2ccccc21` gave an inhibition of -11.8%.
Compound `Oc1ccc(N=Nc2nccs2)c(O)c1` has an inhibition of 12.6%.
`O=C(CCl)NNc1cccc(Cl)n1` was tested, and the inhibition was 69.8% (active).
Compound `CCOC(=O)CN1C(=O)C(=O)c2cc(C)ccc21` has an inhibition of -25.7%.
In the case of `CC(C)OC(=O)CN1C(=O)C(=O)c2ccccc21`, the inhibition is reported as -355%.
`CN(O)C(=S)c1ccccc1` gave an inhibition of 16.7%.
Compound `CCOC(=O)CN1C(=O)C(O)(CC(=O)c2ccccn2)c2ccccc21` (centres undefined) has an inhibition of 24.7%.
For `O=[N+]([O-])/C=C/c1ccc2c(ccn2Cc2ccccc2)c1`, the inhibition was -234%.
In the case of `CCOc1ccc(NC(=O)c2cccc3c2C(=O)N(CC2CCCO2)C3)cc1` (centres undefined), the inhibition is reported as -4.18%.
In the case of `Cc1cccc(N=Nc2c(O)[nH]c3ccc(F)cc23)c1`, the inhibition is reported as 20.6%.
Work on `CCCCC(=O)NNC(=S)NC(=O)C(c1ccccc1)c1ccccc1` yielded an inhibition of -427%.
With `Cc1cccc2c1N(CC(=O)OC(C)C)C(=O)C2=O` the inhibition was -138%.
`N#CC1=C(N)C(C#N)(C#N)[C@H](c2ccsc2)[C@H]2COCC=C12` was tested, and the inhibition was -0.3%.
